Data as given in PubChem BioAssay AID504546 (Broad Institute, 2011).
Inconclusive results are not listed. Calls of active or inactive are those of the source.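 The calls were made as follows: active = every repeat run fits a falling-signal curve with half-maximal potency within ten times top tested dose; inconclusive = runs disagree, or flat moderate drop, or poor fit; inactive = every run inactive, including signal moving upward.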

Test: ADP-Glo luciferase signal interference – biochemical, luminescence, cherry-picked samples, set 2, artefact control for CDK5 inhibitor project, dose response (AID 504546);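 also: 0% = DMSO wells and -100% = wells lacking ADP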
Details: ADP-Glo detection reagent counter screen, 5 uM ADP; series mostly up to 30 µM; activity change, negative = inhibition: at the top concentration

Compound | activity change, negative = inhibition
FC(F)(F)c1ccc(N/N=C/c2cccnc2)nc1 | 18.8% (inactive)
N#Cc1c(N)n(C2OC(CO)C(O)C2O)c2ncnc(N)c12 (stereo not given) | 7.26% (inactive)
C=CCNc1nc(N)c(C(=O)c2ccc3c(c2)OCO3)s1 | -0.228% (inactive)
Cc1ccc(C(=O)O/N=C(\N)c2ccccn2)cc1C | 14% (inactive)
Oc1cccc(C=NNc2ccccn2)c1 | 12.7% (inactive)
O=C(c1ccc2c(c1)OCCO2)N1CCN(c2ccccn2)CC1 | 14.4% (inactive)
ON=C1c2ccccc2-c2ccc(O)cc21 | -4.06% (inactive)
COc1cc(OC)cc(C(=O)N2CCN(c3ccccn3)CC2)c1 | 1.89% (inactive)
Oc1ccc(/C=N/Nc2cccc(Cl)n2)c(O)c1 | -0.095% (inactive)
COc1ccc2ccc3ccc(OC)c(OC(C)=O)c3c2c1 | 4.29% (inactive)
O=c1c(O)c(-c2ccc(O)c(O)c2)oc2cc(O)ccc12 | 15.9% (inactive)
Cc1cc(-c2nsc(=O)o2)c(S(C)(=O)=O)s1 | 2.16% (inactive)
CC(C)(C)C(=O)c1sc(Nc2ccccc2)nc1N | 13.1% (inactive)
CCCc1cc(-c2[nH]ncc2-c2ccc(C(=O)OCC)o2)c(O)cc1O | 3.88% (inactive)
CNS(=O)(=O)c1ccc2c3c(cccc13)C(=O)N2 | 16.5% (inactive)
Cc1nn(-c2ccc(Cl)cn2)c2c1C(=O)CC(C)(C)C2Br (stereo not given) | 1.63% (inactive)
Oc1ccc(C=NNc2ccccn2)c(O)c1 | -9.83% (inactive)
Clc1cncc(Cl)c1N/N=C/c1ccccc1 | 3.75% (inactive)

Compound | activity change, negative = inhibition
COc1ccc(Nc2nccc(-c3ccc([N+](=O)[O-])cc3)n2)cc1 | -11.6% (inactive)
Cc1cccc(Nc2nc(N)c([N+](=O)[O-])c(NCCO)n2)c1 | -6.98% (inactive)
Clc1cccc(Cl)c1/C=N/Nc1c(Cl)cncc1Cl | -10.4% (inactive)
CC(C)[C@H](CO)N(Cc1cccc(F)c1)c1nc(Nc2cccc(Cl)c2)c2ncn(C(C)C)c2n1 | 0.324% (inactive)
COc1ccc2nc3c(cc2c1)c(NC(=O)CC(C)C)nn3CC(C)C | -2.05% (inactive)
O=C1NC(=O)C(c2ccccc2[N+](=O)[O-])=C1Nc1ccc(O)c(Cl)c1 | -4.98% (inactive)
Cc1[nH][nH]c(=O)c1C(c1ccccc1[N+](=O)[O-])C(C#N)C#N (stereo not given) | -5.72% (inactive)
O=C(O)c1ccc(N/N=C/c2ccc(C(F)(F)F)cc2)cc1 | -9.49% (inactive)
Oc1ccc(/C=N/Nc2ccc(C(F)(F)F)cn2)c(O)c1 | 20.8% (inactive)
COc1ccc2nc(C)cc(Nc3ccc(C)cc3)c2c1 | 13.1% (inactive)
COc1cc(/C=N/Nc2ccc(C(F)(F)F)cn2)cc(OC)c1O | 1.2% (inactive)
COc1cc2c(ccc3cc(OC)c(OC)c(O)c32)cc1O | -0.298% (inactive)
Cc1nn(-c2ncccn2)c2c1C(=O)CC(C)(C)C2Br (stereo not given) | 5.02% (inactive)
Cc1ccc2[nH]c(C(F)(F)F)cc(=O)c2c1 | 14.9% (inactive)
CC(C)n1cnc2c(Nc3ccc(C(=O)O)cc3)nc(Cl)nc21 | 5.34% (inactive)
O=C(O)c1ccc(/C=N/Nc2ccc(C(F)(F)F)cn2)cc1 | -6.31% (inactive)
COc1ccc(S(=O)(=O)Nc2c(C(=O)O)[nH]c3ccc(OC)cc23)c(OC)c1 | 14.8% (inactive)
